Results filed as inconclusive are left out. Unmarked numbers belong to inactive results. Calls follow the shape of the dose curve; as a rule, active = well fitted inhibition curve with a large enough effect; inconclusive = small, poorly fitted or top-dose-only effect; inactive = no such curve, though single readings can be large or run the other way. Numbered stars: 1 amine (or outer) side, 2 acyl side, 3 side chain; on linkers, the order of the positions; unused ones are H or OH. Square brackets hold non-standard residues; d marks the D form. Peptide text beside a SMILES is read from it. * marks the point of attachment. ξ: configuration not given here. X9 = CCC(C)(N*)C(=O)C1CC[C@@H](C(=O)N[C@@H](Cc2ccccc2)C(=O)NCC(=O)O)N1; X8 = O=C([C@@H]1CC(O)CN1[*:1])[*:2]; aIle = CC[C@@H](C)[C@H](N)C(=O)O; Thr(3ξ) = CC(O)[C@H](N)C(=O)O; ξIva = CCC(C)(N)C(=O)O; Aib = CC(C)(N)C(=O)O
biological target: Retinaldehyde dehydrogenase 3 (Homo sapiens) (UniProt P47895); experiment: qHTS for Inhibitors of the Aldehyde Dehydrogenase Family (ALDH1A3) Primary screen (AID 2061315); details: ALDH inhibition qHTS; series mostly up to 56 µM; activity change, negative = inhibition: at the top concentration;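 also: plate controls were DMSO vehicle for no effect and reference inhibitor for full effect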

Row | SMILES | activity change, negative = inhibition
1 | COc1ccc(C2(CNC(=O)[C@](C)(Cc3c[nH]c4ccccc34)NC(=O)Nc3ccc([N+](=O)[O-])cc3)CCCCC2)nc1 | 5.82%
2 | Cc1cc(C)c(NC(=O)N(Cc2ccc3c(c2)Cc2ccccc2-3)C2CCCCCC2)c(C)c1 | -19%
3 | COc1cc(CO)ccc1O[C@@H]1O[C@H](CO)[C@@H](O)[C@H](O)[C@H]1O | -20.5%
4 | COc1ccc([C@H]2Cc3cccc(O)c3C(=O)O2)cc1OC | 18.3%
5 | CC(=O)OC1C[C@]2(C)C(O)CC(C)=C[C@H](OC(=O)c3ccc(O)cc3)C2[C@]1(O)C(C)C (stereo not given in full) | -21.3% [at 28 µM]
6 | C=C1C(O)C[C@@H]2C(C(=O)O)=CO[C@@H](O[C@@H]3O[C@H](CO)[C@@H](O)[C@H](O)[C@H]3OC(=O)c3ccc(O)cc3)[C@H]12 (stereo not given in full) | -1.79% [at 28 µM]
7 | CC[C@@H](C)[C@H](NC(=O)C(C)(C)NC(=O)[C@H](CCC(N)=O)NC(=O)C(C)(CC)NC(=O)[C@H](Cc1c[nH]c2ccccc12)NC(C)=O)C(=O)N[C@H](C(=O)NC(C)(C)C(=O)N[C@@H](CC(C)C)C(=O)NC(C)(C)C(=O)N1CCC[C@H]1C(=O)N[C@@H](CCC(N)=O)C(=O)NC(C)(C)C(=O)N1CC(O)C[C@H]1C(=O)NC(C)(CC)C(=O)C1CC[C@@H](C(=O)N[C@@H](Cc2ccccc2)C(=O)NCC(=O)O)N1)C(C)O (stereo not given in full) (Ac-W[ξIva]Q[Aib][aIle][Thr(3ξ)][Aib]L[Aib]PQ[Aib][X8]-X9) | 18.1% [at 11.2 µM]
8 | COC(=O)[C@@H](NC(=O)[C@H](CC(C)C)NC(=O)N(Cc1ccccc1)C[C@@H](O)[C@H](Cc1ccccc1)NC(=O)OC(C)(C)C)C(C)C | 16.3% [at 11.2 µM]
9 | CC(=O)C1=CCC2C3CC=C4CC(O)CC(O)C4(C)C3C(O)CC12C (stereo not given) | 11.8%
10 | C=C(C)C1Cc2cc(C(=O)OC3OC(CO)C(O)C(O)C3O)ccc2O1 (stereo not given) | -18.9%
11 | CC1=C(C(=O)O)/C(=C\CO[C@@H]2O[C@H](CO)[C@@H](O)[C@H](O)[C@H]2O)C(OC(=O)/C=C/c2ccc(O)cc2)C1 (stereo not given in full) | -5.26% [at 28 µM]
12 | CC(=O)OC1C(O)/C(C)=C\C2C(OC(=O)c3ccccc3)C(C)CC2(OC(C)=O)C(OC(C)=O)C(C)/C=C/C(C)(C)C1OC(C)=O (stereo not given) | 2.66% [at 16.9 µM]
13 | COC(=O)C1=CO[C@@H](O[C@@H]2O[C@H](CO)[C@@H](O)[C@H](O)[C@H]2O)[C@H]2[C@@H]1C=C[C@]21C=C([C@H](C)OC(=O)/C=C/c2ccc(O)cc2)C(=O)O1 | -1.58% [at 16.9 µM]
14 | OC[C@H]1O[C@@H](OC[C@H]2O[C@@H](OC/C=C/c3ccccc3)[C@H](O)[C@@H](O)[C@@H]2O)[C@@H](O)[C@@H]1O | 3.1% [at 28 µM]
15 | C/C1=C\CCC(C)CCO[C@@H]2O[C@H](CO[C@@H]3OC[C@H](O)[C@H](O)[C@H]3OC1=O)[C@@H](O)[C@H](O)[C@H]2O (stereo not given in full) | -3.21% [at 28 µM]
16 | C=C1CC[C@@H]2[C@](C)(CC[C@H](O)[C@@]2(C)CCC=C(C)C)[C@@H]1Cc1c[nH]c2ccccc12 | 8.73% [at 28 µM]
17 | CC(C)=CCCC1(C)/C=C/C(OC(=O)C=C(C)C)C(C)(O)/C=C/C(=O)/C(CO)=C\C1 (stereo not given) | 17.5% [at 28 µM]
18 | O=C(O[C@@H]1O[C@H](CO)[C@@H](O)[C@H](O)[C@H]1O)c1c(O)cc(O)cc1/C=C/c1ccccc1 | -0.221% [at 28 µM]
19 | C[C@@H]1N[C@H]2N(C1=O)c1ccccc1[C@@]2(O)C[C@@H]1C(=O)N[C@@H](C)c2nc3ccccc3c(=O)n21 | 15.5% [at 28 µM]
20 | FC(F)(F)c1ccc(Nc2nc3ccc(Oc4ccnc(-c5ncc(C(F)(F)F)[nH]5)c4)cc3[nH]2)cc1 | 16.9%

Row | SMILES | activity change, negative = inhibition
21 | CC(=O)O[C@@H]1[C@H](O[C@@H]2OC[C@](O)(CO)[C@H]2O)[C@@H](O[C@@H]2O[C@@H](C)[C@H](O)[C@@H](O)[C@H]2O)[C@H](OC(=O)[C@]23CCC(C)(C)C[C@H]2C2=CCC4[C@@]5(C)C[C@H](O)[C@H](O[C@@H]6O[C@H](C(=O)O)[C@@H](O)[C@H](O)[C@H]6O)[C@@](C)(C(=O)O)C5CC[C@@]4(C)[C@]2(C)CC3)O[C@@H]1C (stereo not given in full) | -0.606% [at 16.9 µM]
22 | CC1=C2CC(=O)C(C)CC/C=C(\C)CC2OC1=O (stereo not given) | 9.21%
23 | CC1(CCOC2OC(CO)C(O)C(O)C2O)CCC23OC2(C1)C(O)CC1C(C)(C(=O)O)CCCC13C (stereo not given) | 18.7% [at 28 µM]
24 | CC(C)(C)OC(=O)c1ncn2c1C(C)(C)Nc1ccccc1-2 | -9.09%
25 | Cc1cc(F)ccc1-c1nc(NCCN=C(N)NC#N)nc2c1ccc(=O)n2-c1c(F)cccc1F | 2.57%
26 | C[C@@H]1O[C@@H](O[C@H]2[C@H](O)[C@@H](O[C@@H]3O[C@H](CO)[C@@H](O)[C@H](O[C@@H]4O[C@H](CO)[C@@H](O)[C@H](O)[C@H]4O)[C@H]3O)[C@H](O[C@H]3CC[C@@]4(C)C(=CC[C@@H]5C4CC[C@@]4(C)C5C[C@@H]5OC6(CC[C@@](C)(CO[C@@H]7O[C@H](CO)[C@@H](O)[C@H](O)[C@H]7O)O6)[C@@H](C)[C@@H]54)C3)O[C@@H]2CO)[C@H](O)[C@H](O)[C@H]1O (stereo not given in full) | 9.26% [at 11.2 µM]
27 | C[C@@H]1O[C@@H](O[C@H]2[C@@H]3C=CO[C@@H](O[C@@H]4O[C@H](CO)[C@@H](O)[C@H](O)[C@H]4O)[C@@H]3[C@@]3(CO)O[C@@H]23)[C@H](O)[C@H](OC(=O)/C=C/c2ccccc2)[C@H]1O | -14.9% [at 16.9 µM]
28 | O=C1NC(Cc2ccc(O)cc2)C(=O)N2CCCC12 (stereo not given) | 1.56%
29 | C=CCc1ccc(O[C@@H]2O[C@H](CO)[C@@H](O)[C@H](O)[C@H]2O)c(OC)c1 | -21.9%
30 | CC(=O)OC1C(O)C(C)(O)C(/C=C/C(=O)O)C2(C)CCCC(C)(C)C12 (stereo not given) | 12%
31 | COc1cccc(OC)c1-c1ccc(C[C@H](NC(=O)c2c(Cl)cccc2Cl)C(=O)O)cc1 | -4.02%
32 | C/C(=C\CO)CC/C=C(\C)C(=O)O[C@@H]1O[C@H](CO)[C@@H](O)[C@H](O)[C@H]1O | -4.76%
33 | Cc1ccc2c(c1)C=Cc1cc(C)ccc1C2c1cn(Cc2ccc(C(=O)Nc3nn[nH]n3)o2)c(=O)[nH]c1=S | 52.1%
34 | CC(=O)Nc1ccn(C2COC(COC(=O)c3ccccc3)O2)c(=O)n1 (stereo not given) | 5.73%
35 | CC1CC(=O)C2=C(CCC3(O)C(O)c4c(O)cccc4C(=O)C23O)C1 (stereo not given) | -2.08%
36 | CC(C)C1NC(=O)C(CC2(O)c3ccccc3N3C(=O)C(Cc4ccccc4)NC32)NC1=O (stereo not given) | -0.632% [at 28 µM]
37 | COc1c(N2CC3CCCNC3C2)c(F)cc2c(=O)c(C(=O)O)cn(C3CC3)c12 (stereo not given) | 13.1%
38 | COC(=O)C[C@H]1C(C)(C)[C@H](OC(=O)C(C)C)C2CC3=C4CC(=O)O[C@@H](c5ccoc5)[C@]4(C)CCC3[C@@]1(C)C2=O (stereo not given in full) | 7.18% [at 28 µM]
39 | C=C[C@H]1[C@H](O[C@@H]2O[C@H](CO)[C@@H](O)[C@H](O)[C@H]2O)OC=C(C(=O)OC)[C@H]1CC=O | 7.71%
40 | CCOc1ccc(-c2cc(NC(=O)c3c(F)cccc3F)c(C(=O)O)s2)cc1 | 1.98%

From PubChem BioAssay (NCATS)
